D2 PAM-1: positively modulates the human D2 dopamine receptor allosterically; P14416; HEK293 T-REx D2, calcium flux, EC20 dopamine potentiation; potentiation, % at 10 µM; actives 0.34% (n = 340,000); AID 485347;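 active = potentiation over 3 SD above the plate norm, cut at about 30% in these data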
Target sequence (P14416 whole entry, looked up): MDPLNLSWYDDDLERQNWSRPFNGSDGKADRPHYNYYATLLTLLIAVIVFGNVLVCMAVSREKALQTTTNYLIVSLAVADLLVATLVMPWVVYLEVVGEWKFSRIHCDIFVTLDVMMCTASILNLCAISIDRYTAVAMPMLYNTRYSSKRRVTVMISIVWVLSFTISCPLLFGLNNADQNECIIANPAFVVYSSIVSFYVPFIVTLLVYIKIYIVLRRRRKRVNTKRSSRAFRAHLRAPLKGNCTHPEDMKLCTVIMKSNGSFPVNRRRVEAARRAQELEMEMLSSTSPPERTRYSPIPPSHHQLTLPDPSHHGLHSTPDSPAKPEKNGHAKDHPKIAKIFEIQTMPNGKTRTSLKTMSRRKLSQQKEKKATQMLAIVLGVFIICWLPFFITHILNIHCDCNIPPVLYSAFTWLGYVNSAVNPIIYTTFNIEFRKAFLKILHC
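Potentiation of an EC20 dopamine calcium response is measured in a force-coupled, tetracycline-inducible Hek293 Trex D2 line. Compound-only kinetic reads over 180 s flag agonists before dopamine addition.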
D2 ag-1: agonists of human D2 dopamine receptor | P14416 | HEK293 T-REx D2 cells, calcium flux agonist mode | activation, % at 2 µM | actives 0.53% (n = 340,000) | AID 485358;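 active = activation over 3 SD above normal in the single-dose calcium agonist read, cut at about 30% in these data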
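Agonism scored from kinetic calcium signal (1 read/sec, 180 s) following compound pin transfer, after a 10 s baseline. Cells: HEK293 Trex line expressing inducible D2 receptor coupled to calcium, dye-loaded after overnight culture at 30 C.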
D2 PAM-2: positive allosteric modulators of human D2 dopamine receptor; DiscoveRx D2 beta-arrestin cells, luminescence, 90 min; 100% = 57 uM dopamine signal; potentiation, % (concentration not given with the values); actives 0.23% (n = 360,000); AID 624464; in the data active = potentiation above about 50%; inconclusive = mostly about 30% to 49%
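D2 cells co-treated with compound plus 50 nM dopamine (EC20) for 90 min at 37 deg C to detect potentiation. Beta-arrestin recruitment was read as enzyme-fragment luminescence after 1 h at ambient temperature. Full response was set by 57 uM dopamine.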
D2 ag-2: agonists of human D2 dopamine receptor (beta-arrestin). P14416. AID 624465. actives 0.084% (n = 360,000). DiscoveRx PathHunter D2 beta-arrestin, luminescence, 90 min; 100% = 57 uM dopamine signal. activation, % (concentration not given with the values); in the data active = activation above about 40%; inconclusive = between about 15% and that limit
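DiscoveRx PathHunter D2 beta-arrestin cells (2,100/well) attached overnight, then compound-stimulated 90 min at 37 C in HBSS/10 mM HEPES/0.1% Tween-20 buffer; beta-galactosidase complementation read by luminescence after 1 h at ambient temperature. Dopamine 57 uM final (EC100) as control.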
D2 antag: D2 dopamine receptor (human) antagonism | P14416 | HEK293 TREx D2 cells, calcium flux, dopamine EC80 | inhibition, % at 10 µM | actives 2% (n = 340,000); in the data active = inhibition above about 30%; inactive = below that, where a call was filed
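Antagonism is scored as inhibition of an EC80 dopamine-evoked calcium signal in a force-coupled, tetracycline-inducible HEK293 T-REx D2 line, with compound present 180 s before agonist.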
Each line names hits and unclear results; the compound was inactive in the other large screens; ! = not active in a repeat. Compounds with a hit are over-represented: about 2.4% of the library has one in this group of screens.

CCc1ccccc1NC(=O)Cn1nnc(C(=O)NCc2cccc(OC)c2)c1N	D2 PAM-1 70! (no result: D2 antag)
CC1=C(C(=O)OCc2ccccc2)C(c2cccc([N+](=O)[O-])c2)NC(=O)N1 (stereo not given)	D2 PAM-2 59
COc1ccc(N2C(=O)C3CCCN3C2=S)cc1 (stereo not given)	none (no result: D2 PAM-1)
O=C(Nc1ccccc1)C1=C(c2ccccc2)S(=O)(=O)CCS1(=O)=O	D2 PAM-1 58.4
CC1OC(O[C@H]2CC[C@]3(C)C4C=C[C@]56OC[C@@]7(CC[C@@H](C)[C@H](C)C75)[C@H](O)C[C@@]6(C)[C@]4(C)CC[C@H]3C2(C)C)C(OC2OC(CO)C(O)C(O)C2OC2OCC(O)C(O)C2O)C(O)C1O (stereo not given in full)	D2 ag-1 43, D2 antag 35 (no result: D2 PAM-2, D2 ag-2)
COc1cccc(C(=O)NCC(=O)N/N=C/c2cccc(OC(=O)c3ccc([N+](=O)[O-])cc3)c2)c1	none (no result: D2 PAM-1, D2 ag-1, D2 antag)
CCc1ccc(NC(=O)C2=CC(c3ccc4c(c3)OCO4)=NS(=O)(=O)N2C)cc1	none (no result: D2 PAM-2, D2 ag-2, D2 antag)
COc1ccc(C(NC(=O)CNC(C)=O)C(=O)Nc2ccc(C(C)C)cc2)cc1 (stereo not given)	D2 antag 37
Cc1oc2ncn(CC(C)C)c(=O)c2c1C(=O)N1CCN(c2ccc(F)cc2)CC1	none (no result: D2 PAM-2, D2 ag-2, D2 antag)
COc1ccccc1CCNS(=O)(=O)c1cn(C)c(=O)n(C)c1=O	none
CCOC(=O)c1cc(NC(=O)c2ccc(F)cc2)c(=O)n2c1oc1ccc(Cl)cc12	none (no result: D2 PAM-2, D2 ag-2, D2 antag)
C/C(=N\OC(=O)c1ccccc1F)c1nccs1	D2 PAM-1 41
C=CCNc1nc(C(=O)OCC(=O)Nc2c(Cl)cccc2C(F)(F)F)cs1	D2 antag 36.3
O=C(Nc1ccccc1C(F)(F)F)N1CCC(N2CCCCC2)CC1	none
O=c1[nH]c(-c2ccccc2)c(-c2ccccc2)o1	none
CCCN(C#N)c1nc(NCC)nc(NC(C)C)n1	none
Nc1ccc(N(CCO)CCO)cc1	D2 PAM-2 64, D2 ag-2 inconclusive
CC1CCN(c2c([N+](=O)[O-])nn(-c3ccc4c(c3)OCCO4)[n+]2[O-])CC1	D2 PAM-2 75
C=CCC(Nc1ccccc1)c1ccc(OC)c(OC)c1 (stereo not given)	none (no result: D2 PAM-2, D2 ag-2)
Cc1cccc[n+]1CC(=O)Nc1ccc([N+](=O)[O-])cc1	none
COc1ccc(CN2CCN(Cc3ccc(C)cc3)C(CCO)C2)cc1OC (stereo not given)	none
CCSc1oc(-c2ccco2)nc1S(=O)(=O)c1ccc(F)cc1	none
CC(C)c1cnc2c(c1SCC(=O)Nc1cccc(F)c1)c(=O)n(C)c(=O)n2C	none (no result: D2 PAM-2, D2 ag-2, D2 antag)
COc1cc2[nH]c(-c3ccc(C)cc3)cc(=O)c2cc1OC	D2 antag 84
CC1=C(C(=O)OCc2ccccc2)C(c2ccccc2Br)NC(=O)N1 (stereo not given)	D2 PAM-2 inconclusive, D2 ag-2 97
Cc1occc1C(=O)NNC(=O)c1ccccc1C(=O)O	D2 antag 31
Cc1nc(N2CCOCC2)[nH]c(=O)c1C(O)C(Cl)(Cl)Cl (stereo not given)	D2 antag 48
N/C(Cc1ccccc1)=N\OC(=O)c1cccc2ccccc12	D2 ag-1 37.0, D2 PAM-2 inconclusive
C/C(=N\NC(=O)CN(c1ccccc1)S(C)(=O)=O)c1ccccc1O	D2 antag 44
O=C(CSc1nc2ccccc2s1)N1CCOCC1	none
CNC(=S)N(CCc1cccc(C)c1)Cc1cc2cc(OC)c(OC)cc2[nH]c1=O	D2 antag 30
COc1ccc(-c2cc(C(=O)Nc3ccc4c(c3)OCO4)no2)cc1	D2 PAM-1 31!
NNC(=O)CNS(=O)(=O)c1ccc([N+](=O)[O-])cc1	D2 antag 49.1
COc1ccc(NC(=O)CN(C)C(=O)CCSc2ccc(F)cc2)cc1	D2 antag 34
CCc1nc2ccccc2n2c(-c3ccccc3)c3c(=O)n(C)c(=O)n(C)c3c12	none (no result: D2 PAM-2, D2 ag-2, D2 antag)
CC(=O)C1=C(C)NC(C)=C(C(C)=O)C1c1cccs1	none
O=C(Cc1ccc(Cl)cc1)Nc1ccc(Br)cc1	D2 antag 44
CCN(c1ccccc1)S(=O)(=O)c1cnc[nH]1	D2 antag 34.5
CCN(CC)S(=O)(=O)c1ccc(N2CCc3ccccc3C2)nc1	D2 PAM-1 34.4
Cc1cc(C)cc(-n2ccnc2SCC(=O)Nc2cccc3ccccc23)c1	none (no result: D2 PAM-2, D2 ag-2, D2 antag)
COc1ccc(N2CC(C(=O)N/N=C/c3ccccc3)CC2=O)cc1 (stereo not given)	none
CCOc1cccc(-c2c(C(=O)N/N=C/c3sccc3C)nnn2-c2nonc2N)c1	none
C=CCNC(=O)Nc1cc(Cl)ccc1OC	D2 antag 38
Cc1cccc(N(CC(=O)NC2CCCC2)C(=O)CS(=O)CC(=O)Nc2ccc3c(c2)OCO3)c1C (stereo not given)	none
COc1ccc(C2=NS(=O)(=O)N(C)C(C(=O)Nc3ccc4c(c3)OCO4)=C2)cc1	D2 antag 64
CCOc1cc(CNc2ccc(O)cc2)ccc1OCc1ccc(Cl)cc1Cl	D2 PAM-2 96, D2 ag-2 44
C[C@@H]1CN([C@@H](C)CO)C(=O)CCCn2nncc2CO[C@H]1CN(C)Cc1ccncc1	none (no result: D2 PAM-1, D2 ag-1, D2 antag)
Cc1ccc(N2C(=O)CS(=O)(=O)C23C(=O)Nc2ccccc23)cc1C (stereo not given)	none (no result: D2 PAM-2, D2 ag-2, D2 antag)
COc1ccccc1NC(=O)N1CCCC1	D2 antag 33.1
CCCCN(C)Cc1c(O)ccc2c(-c3ccccc3)cc(=O)oc12	D2 antag 64 (no result: D2 PAM-1)
NC(=O)C1CC(=O)N(c2ccc(OCc3ccc([N+](=O)[O-])cc3)cc2)C1 (stereo not given)	none
Cc1nn(Cc2ccc(Cl)cc2)c2sc(C(=O)O)cc12	D2 antag 31.6
CCC1CCCN1Cn1cnc2c([nH]c3ccc(OC)cc32)c1=O (stereo not given)	D2 PAM-1 35
Clc1ccc(OCCSc2nnnn2C2CCCCC2)cc1	D2 antag 34
COc1ccc(OCC(=O)N/N=C\c2ccco2)cc1	none
CN(CCOCCOc1ccc(Cl)cc1Br)Cc1ccccc1	D2 antag 40
Cc1cccc(NC(=O)CNC(=O)CN2C(=O)NC3(CCCc4ccccc43)C2=O)c1C (stereo not given)	none
COc1cccc(/C=C/C(=O)OCC(=O)Nc2cc(S(=O)(=O)N3CCOCC3)ccc2C)c1	none
COc1ccc(C(CNC(=O)c2oc3ccccc3c2C)N2CCCC2)cc1 (stereo not given)	D2 antag 76.0
Cc1ccc(CNC(=O)CN(c2cccc(C)c2C)S(=O)(=O)c2ccccc2)cc1	none (no result: D2 PAM-2, D2 ag-2, D2 antag)
Cc1nn(-c2ccccc2)c2c1C1(C(=O)N(C(C)C)c3ccccc31)C(C#N)=C(N)O2 (stereo not given)	D2 PAM-2 60
CN(c1ccc(C(=O)NCc2ccccn2)cc1)S(=O)(=O)c1ccc(Cl)cc1	none
COCc1ccc(CN2CCC(C(=O)Nc3cccc(-c4cscn4)c3)CC2)o1	D2 antag 32
CCOC(=O)C1CCN(C(=O)c2cc(S(=O)(=O)N3CCCCCC3)ccc2OC)CC1	D2 antag 38
Cc1cc(C(=O)NNC(=O)c2ccc(Cl)cc2Cl)c(C)o1	none

Compound activity: PubChem BioAssay, National Center for Advancing Translational Sciences (NCATS)
